# Measured values reported in the supplement of paper PMC12669032.
# Tested on: Lactobacillus gasseri
# Test: growth AUC relative to DMSO control (median of replicates) (fraction); higher = more growth (less inhibition), active = hit call of the paper
# Details: 20 µM; 24 h;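 active = AUC reduced over 20% with Padj below 0.05 in at least 2 of 3 replicates; inactive = otherwise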
# Summary of the method: (§1)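 For each compound at 20 µM (1% DMSO), gut bacterial monocultures seeded at OD600 0.05 grew anaerobically in mGAM at 37 °C in round-bottom 96-well plates. Hourly OD600 readings over 24 h gave growth curves whose minimum OD was set to 0. Area under these curves was normalised to the plate median of solvent-only wells, or to row and column medians on the industrial chemical plate. Values are medians of three biological replicates grown on separate days.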
row,SMILES,growth AUC
1,O=C1c2ccccc2C(=O)N1SC(Cl)(Cl)Cl,1.01 (inactive)
2,CCCCOCN(C(=O)CCl)c1c(CC)cccc1CC,1.02 (inactive)
3,CN(C)C(CSC(N)=O)CSC(N)=O.Cl,0.978 (inactive)
4,O=NN(CCO)CCO,0.976 (inactive)
5,O=C(O)C(Cl)Cl,1.04 (inactive)
6,C1CCC(NC2CCCCC2)CC1.O=NO,1.06 (inactive)
7,Oc1ccc(Cl)cc1Cc1cc(Cl)ccc1O,0.115 (active)
8,Clc1cc(Cl)c(Cl)c(Cl)c1,0.918 (inactive)
9,CNC(=O)/C(=N/OC)c1ccccc1Oc1ccccc1,1.04 (inactive)
10,COC(=O)c1ccccc1CS(=O)(=O)NC(=O)Nc1nc(OC)cc(OC)n1,0.996 (inactive)
11,CNC(=O)O/N=C(\SC)C(=O)N(C)C,1.09 (inactive)
12,O=[N+]([O-])c1ccc(Oc2ccc(Cl)cc2Cl)cc1,0.789 (inactive)
13,CCCCOC(=O)c1ccccc1C(=O)OCCCC,0.911 (inactive)
14,O=C(NC(=O)c1c(F)cccc1F)Nc1ccc(Cl)cc1,0.93 (inactive)
15,COP(=S)(OC)Oc1ccc(S(C)=O)c(C)c1 (stereo not drawn),1.02 (inactive)
16,COP(=O)(OC)Oc1ccc(SC)c(C)c1,1.1 (inactive)
17,C=CC(N)=O,1.01 (inactive)
18,CCOC(=O)Nc1cccc(OC(=O)Nc2ccccc2)c1,1.24 (inactive)
19,C=CCC1=C(C)C(OC(=O)[C@@H]2[C@@H](C=C(C)C)C2(C)C)CC1=O (stereo partly drawn),0.962 (inactive)
20,CNC(=O)Oc1cc(C)c(N(C)C)c(C)c1,0.998 (inactive)
21,CC(C)(COCc1cccc(Oc2ccccc2)c1)c1ccc(OC(F)(F)Br)cc1,1.01 (inactive)
22,OC(c1ccc(Cl)cc1)(c1cncnc1)c1ccccc1Cl (stereo not drawn),0.922 (inactive)
23,CCCSP(=O)(OCC)Oc1ccc(Br)cc1Cl (stereo not drawn),0.976 (inactive)
24,CCOP(=S)(OCC)SCSc1ccc(Cl)cc1,0.884 (inactive)

# Tested on: Lactobacillus paracasei
# Test: as above
# Details: 20 µM; 24 h
# Summary of the method: as §1
row,SMILES,growth AUC
1,CC1(C)C(C=C(Cl)Cl)C1C(=O)OC(C#N)c1ccc(F)c(Oc2ccccc2)c1 (mixture of isomers),0.98 (inactive)
2,c1ccc2c(c1)cc1ccc3cccc4ccc2c1c34,0.967 (inactive)
3,CCc1cccc(C)c1N(C(=O)CCl)C(C)COC (stereo not drawn),1.02 (inactive)
4,CO/C=C(/C(=O)OC)c1ccccc1Oc1cc(Oc2ccccc2C#N)ncn1,1.06 (inactive)
5,O=C(NCCc1ncc(C(F)(F)F)cc1Cl)c1ccccc1C(F)(F)F,1.01 (inactive)
6,CC(=O)CC(c1ccc(Cl)cc1)c1c(O)c2ccccc2oc1=O (stereo not drawn),0.982 (inactive)
7,CCOP(=S)(OCC)Oc1ccc(S(C)=O)cc1 (stereo not drawn),1 (inactive)
8,CCOP(=O)(NC(C)C)Oc1ccc(S(C)(=O)=O)c(C)c1 (stereo not drawn),1.03 (inactive)
9,Clc1cccc(C(Cl)(Cl)Cl)n1,1.01 (inactive)
10,COP(=O)(OC)Oc1ccc(S(C)(=O)=O)c(C)c1,0.971 (inactive)
11,Clc1ccc(C(c2ccc(Cl)cc2)C(Cl)(Cl)Cl)cc1,0.908 (inactive)
12,O=c1oc2ccccc2c(O)c1C(CC(O)c1ccc(-c2ccc(Br)cc2)cc1)c1ccccc1 (stereo not drawn),0.838 (inactive)
13,C[Si](Cn1cncn1)(c1ccc(F)cc1)c1ccc(F)cc1,0.925 (inactive)
14,CCCCN(CC)c1c([N+](=O)[O-])cc(C(F)(F)F)cc1[N+](=O)[O-],1.03 (inactive)
15,Cc1cc(Cl)ccc1OCC(=O)O,1.04 (inactive)
16,O=C1c2ccccc2C(=O)N1SC(Cl)(Cl)Cl,0.963 (inactive)
17,CCCCOCN(C(=O)CCl)c1c(CC)cccc1CC,1.04 (inactive)
18,CN(C)C(CSC(N)=O)CSC(N)=O.Cl,1.08 (inactive)
19,O=NN(CCO)CCO,1.01 (inactive)
20,O=C(O)C(Cl)Cl,1.05 (inactive)
21,C1CCC(NC2CCCCC2)CC1.O=NO,0.985 (inactive)
22,Oc1ccc(Cl)cc1Cc1cc(Cl)ccc1O,0.47 (active)
23,Clc1cc(Cl)c(Cl)c(Cl)c1,0.949 (inactive)
24,CNC(=O)/C(=N/OC)c1ccccc1Oc1ccccc1,1.05 (inactive)
